Rows were chosen to be rich in hits. Some 0.3% of all compounds tested hit in one or more screens of this group.
mcGAS inh = cyclic GMP-AMP synthase inhibitors, mouse, primary biochemical chemiluminescence. inhibition, % at 12.5 µM. Q8C6L5. AID 1259399, 2018. 160,000 compounds, 0.15% hits. recombinant cGAS, Kinase-Glo ATP depletion luminescence
hcGAS lum = Primary biochemical luminescence assay for human cyclic GMP-AMP synthase inhibitors | recombinant h-cGAS, ATP depletion, Kinase-Glo luminescence | inhibition, % at 12.5 µM | 290,000 compounds, 0.081% hits
Target sequence (Q8N884 whole entry, looked up): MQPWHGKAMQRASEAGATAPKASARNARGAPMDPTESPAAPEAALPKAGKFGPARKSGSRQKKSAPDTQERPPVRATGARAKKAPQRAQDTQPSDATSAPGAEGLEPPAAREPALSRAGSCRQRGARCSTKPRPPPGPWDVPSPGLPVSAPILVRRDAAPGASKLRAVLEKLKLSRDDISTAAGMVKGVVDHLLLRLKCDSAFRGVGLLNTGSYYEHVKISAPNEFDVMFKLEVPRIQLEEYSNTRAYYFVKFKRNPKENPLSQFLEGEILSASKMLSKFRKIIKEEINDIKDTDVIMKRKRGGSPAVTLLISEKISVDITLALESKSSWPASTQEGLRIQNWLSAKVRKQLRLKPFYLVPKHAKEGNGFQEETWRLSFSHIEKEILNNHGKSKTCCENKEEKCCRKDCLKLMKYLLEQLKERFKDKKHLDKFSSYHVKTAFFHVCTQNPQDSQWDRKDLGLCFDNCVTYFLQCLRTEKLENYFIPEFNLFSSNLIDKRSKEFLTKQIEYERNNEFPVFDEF
NPYLR7 ag = agonists of mosquito NPYLR7 receptor, primary screen, cell-based, Aedes aegypti, calcium fluorescence, mosquito biting behavior. 270,000 compounds, 0.15% hits. activation, % at 10 µM. HEK293T NPYLR7/Galpha15, GCaMP6s calcium fluorescence; in the data active means activation above about 40%
A number is an active result; i = inactive; nt = no result given; + = active, no number; ! = a repeat was not active. Unless noted, no stated cut-off is given here; in the data, active means inhibition above about 40%; inactive means the rest.

SMILES	mcGAS inh	hcGAS lum	NPYLR7 ag
O=C(O)c1cc(-c2ccc(F)cc2)nn1-c1cccc([N+](=O)[O-])c1	nt	i	i
CN(C)CCc1cc2c(c3c1ccc1ccccc13)OCO2	56	70	i
COc1ccc(CN2CCN(Cc3cccn3-c3ncccn3)CC2CCO)c(C)c1C (stereo not drawn)	i	i	49
CCOC(=O)N1CCN(c2ccc(/C=C(\C#N)c3nc4ccccc4s3)o2)CC1	nt	i	i
N#CC1C(=N)SC(=N)C(C#N)C1c1ccc(Cl)cc1Cl (stereo not drawn)	nt	i	164
CCCCN(CC(=O)Nc1c(-c2ccccc2)c(C)nn1-c1ccccc1C)S(=O)(=O)c1ccc(F)cc1	i	i	48
CCOC(=O)c1cc(O)c(C(=O)OCC)s1	i	i	62!
CCOc1cc2c(C#N)c(N(CC(C)C)CC(C)C)nc(N)c2c(N)n1	nt	i	i
Cc1ccc(S(=O)(=O)Nc2cc(Cl)ccc2F)cc1C	i	i	i
CC1CCCCN1CCCNC(=O)c1cc(-c2ccccc2F)nc2cc(-c3ccccc3)nn12 (stereo not drawn)	i	i	i
COc1ccc(-c2ccc(N)nc2)c(C)c1	nt	i	i
O=C(CCC(=O)NC1CCCC1)NC[C@H]1CCCC[C@H]1O	nt	i	i
COCCN(Cc1ccc(OS(C)(=O)=O)cc1)C(=O)Nc1cccc2ccccc12	i	i	nt
CNC(=O)c1ccnc(N2CCC3(CCNCC3)C2)c1	i	i	i
CCOC(=O)C1=NNC(c2ccccc2)(c2ccccc2)C1C(=O)OCC (stereo not drawn)	nt	i	i
Cc1ccc(CN(CCc2ccccc2)C(=O)CN(CCN2CCOCC2)C(=O)c2cccc(Br)c2)o1	i	i	i
CC(C)(Oc1ccc(Cl)cc1)C(=O)Nc1ccc(-c2onc3c2CCCC3)cc1	i	i	i
Fc1ccc(OC2OCCOC2Oc2ccc(F)cc2)cc1 (stereo not drawn)	nt	i	i
c1ccc(Oc2ncccc2CNC2CCSCC2)cc1	i	i	i
CC1(C)OC2c3ccccc3OC3(C)CCC1CC23 (stereo not drawn)	nt	i	i
O=C1NC(=S)S/C1=C\C(Br)=C\c1ccccc1	52	i	i
Cc1ccc(C2=NN(C(=O)CN3CCN(C)CC3)C(c3ccccc3Cl)C2)cc1 (stereo not drawn)	i	i	45
O=S(=O)(c1ccccc1Cl)N1CCC(c2c[nH]c3ccccc23)CC1	i	i	i
c1csc(-c2cnc3ccc(-c4ccncc4)nn23)c1	i	i	i
CCOc1ccc(CC(=O)Oc2coc(CSc3nccc(C)n3)cc2=O)cc1	58.7	i	i
SMILES	mcGAS inh	hcGAS lum	NPYLR7 ag
CC(NC(=O)CN1CCCCC1CNS(C)(=O)=O)c1ccc(F)cc1F (stereo not drawn)	nt	i	i
Nc1c(C=C2C=CC(=O)C=C2)c(=O)nc2sc(-c3ccccc3)nn12	nt	i	i
O=C(c1ncncc1Cl)N1CC2CCC1C2 (stereo not drawn)	nt	i	i
c1ccc(CNc2nc(NCCc3ccncc3)c3sccc3n2)cc1	nt	i	59
COc1cccc(-c2cc(C(=O)N(CCC(=O)NCCC3CCCN3C)CC(C)C)no2)c1 (stereo not drawn)	nt	+	i
COc1ccccc1C1CC(c2cccc(F)c2)=NN1C(=O)CN1CCC2(CC1)OCCO2 (stereo not drawn)	i	i	i
O=C(NCCN1CCCC1)C1(c2ccc(F)cc2)CCOCC1	nt	i	i
O=C1c2c(O)ccc(O)c2C(=O)c2c(NCCNCCO)ccc(NCCNCCO)c21	76	42!	i
CCOc1ccc(-c2ccnc(-c3ccco3)n2)cc1C(=O)O	nt	i	i
CC(C)NC(=O)C(C)N1CCc2onc(-c3ccc(C(F)(F)F)cc3)c2C1 (stereo not drawn)	i	i	135
O=C1NC(=S)SC1=Cc1cc(O)c(O)c(Cl)c1	nt	i	99
CCCCNc1ccc(NCCCC)c2c1C(=O)c1ccccc1C2=O	i	i	i
CCOc1ccc(C2=NC(=Cc3cc(OC)c4c(c3)OCCO4)C(=O)O2)cc1OCC	nt	i	i
Cc1ccc(N2CCN(C(=O)c3snc4c(=O)n(CC(C)C)c(=O)[nH]c34)CC2)c(C)c1	nt	i	i
CCOc1ccc(C(=O)N2CC(=O)N3CCc4c(F)cccc4C3C2)cc1 (stereo not drawn)	i	i	i
COCCOC(=O)C1=C(C)N=C2SC=C(CC(=O)Nc3cc(C)cc(C)c3)N2C1c1ccccc1 (stereo not drawn)	i	i	nt
N#CC(C#N)=c1c2nn(Cc3ccccc3)nc2c(=C(C#N)C#N)c2nn(Cc3ccccc3)nc12	i	i	i
C#CCOCC(O)CN(Cc1ccc2c(c1)OCO2)Cc1cc(C)ccc1C (stereo not drawn)	i	i	i
Cc1cccc(Oc2nc3ccccn3c(=O)c2/C=C(\C#N)c2nc3ccccc3s2)c1	i	i	89
COc1ccc(-c2n[nH]c(=S)n2N=Cc2ccc(OC)c(Br)c2)cc1	i	i	i
CC1CN(Cc2nc3sc4c(c3c(=O)n2CC#N)CCCC4)CCO1 (stereo not drawn)	nt	i	i
COc1cc(C=C2C(=O)N(C)C(=O)N(C)C2=O)cc(I)c1O	i	i	i
O=C(O)CN1C(=O)C(=NN2C(=O)CSC2=S)c2ccccc21	nt	43	i
COC(=O)c1c(C)c2c(c(C)c1O)OC(=O)c1c(C)c(Cl)c(O)c(Cl)c1O2	i	i	i
COc1cc(Br)c(O)c(/C=N\n2c(C)n[nH]c2=S)c1	nt	i	134
SMILES	mcGAS inh	hcGAS lum	NPYLR7 ag
O=C(OCc1cc2c(cc1Br)OCO2)c1cnccn1	i	69	i
CCCS(=O)(=O)N1CCN=C1SCc1ccccc1C	i	i	44
O=C(CCl)N1CCN(c2cccc(Cl)c2)CC1	70	i	i
O=c1nc2n3ccc(-c4ccncc4)cc3ncc-2s1	i	i	55
Cc1cc(C(=O)N2CCc3ccccc3C2c2ccc(F)cc2)co1 (stereo not drawn)	i	i	i
CCN1C(=Cc2cc(C)[n+](CCO)c(C)c2)Sc2ccccc21	i	i	i
O=C(C1CC=CCC1)N1CCc2onc(-c3ccc(C(F)(F)F)cc3)c2C1 (stereo not drawn)	i	i	i
Cc1ccccc1-c1ncc(CN2CCN(Cc3ccc(F)c(F)c3)C(CCO)C2)cn1 (stereo not drawn)	i	i	i
O=C(CCn1c(=O)[nH]c2ccccc2c1=O)NCCc1ccccc1Cl	nt	i	i
COc1ccc(/C=C2/SC(=S)N(CC(=O)O)C2=O)cc1OC	i	i	i
Clc1ccc2c(-n3ccnc3)ccnc2c1	nt	57	i
O=C(OCc1cc2c(cc1Br)OCO2)c1cccc(O)c1	nt	i	i
C=CCOCC(O)CN(Cc1ccc2c(c1)OCO2)Cc1cc(C)ccc1C (stereo not drawn)	i	i	i
Cn1cnc(-c2ccc(F)cc2)cc1=O	i	i	i
CCC(C)N(Cc1c(-c2ccccc2)noc1N1CCOCC1)C(=O)c1cccc(OC)c1 (stereo not drawn)	i	i	i
COc1ccc(NC(=O)CCC(=O)N2CCc3ccccc3C2)cn1	i	i	i
O=[N+]([O-])c1cccc(C=Nn2cnc3ccccc32)c1	i	i	i
Cc1ccc(C(=O)N2CCN(C(=O)NC(CN3CCCCCC3=O)c3ccccc3)CC2)cc1F (stereo not drawn)	nt	i	i
